Test results: PubChem BioAssay (Tox21)
Unmarked numbers belong to inactive results. Results filed as inconclusive are left out. A call without a number means that no potency is given here. Calls of active or inactive are those of the source. Unless noted, the call rests on the fitted dose curve; in most records, active means well fitted curve in the direction sought with a large enough effect in the repeat runs; inconclusive means weak or mixed curves; inactive means no such curve, though single readings can be large; an effect the other way counts as inactive or inconclusive.

Key:
[1] = qHTS assay for small molecule agonists of the p53 signaling pathway - cell viability (AID 651633; calls by dose curve; further: nearly all actives have a fitted effect of over 30% in size; further: potency means the concentration at half of the fitted maximal effect)
How it was run: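 p53RE-bla cells, seeded at 4,000 per well and rested 5 h at 37 C/5% CO2, received compounds in DMSO for 16 h at 37 C. CellTiter-Glo was then added, and luminescence was read after 30 min at room temperature to gauge cytotoxicity.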

[2] = qHTS assay for small molecules that induce genotoxicity in human embryonic kidney cells expressing luciferase-tagged ATAD5 - cell viability (AID 651634; calls by dose curve; further: nearly all actives have a fitted effect of over 25% in size; further: potency means the concentration at half of the fitted maximal effect)
How it was run: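 Quantitative high-throughput format. HEK293T cells expressing ATAD5 fused to luciferase were plated at 2,000 cells/well and treated 15.5 hr with compound versus DMSO. Viability was determined by fluorescent live-cell protease substrate, 30 min at 37C.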

[3] = qHTS assay to test for compound auto fluorescence at 460 nm (blue) in HEK293 cells (AID 720678)
How it was run: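 Triamterene serves as the blue fluorophore standard. Compound signal at 405/460 nm is read in HEK293 wells (2,000 cells, 10% dialyzed FBS) after overnight treatment at 37C.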

[4] = qHTS assay to test for compound auto fluorescence at 590 nm (red) in HEK293 cells (AID 720679)
How it was run: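 We plated HEK293 cells in 10% dialyzed FBS medium, let them adhere for 4-5 hr, then added 23 nL compound. Overnight at 37C and 5% CO2 preceded fluorescence measurement at 540/590nm.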

[5] = qHTS assay to test for compound auto fluorescence at 460 nm (blue) in HEK293 cell free culture (AID 720681)
How it was run: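 Test compounds were pinned into cell-free culture medium (DMEM with 10% FBS) and fluorescence was read directly at Ex/Em 405/460 nm. Signals were expressed as fluorescence equivalents of triamterene, with DMSO vehicle as control.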

[6] = qHTS assay to test for compound auto fluorescence at 590 nm (red) in HEK293 cell free culture (AID 720683)
How it was run: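 Tox21 10K library compounds were pinned into cell-free DMEM with 10% FBS and fluorescence was read at excitation 540 nm. Activity is expressed as Rose Bengal sodium equivalency.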

[7] = qHTS assay to test for compound auto fluorescence at 460 nm (blue) in HepG2 cell free culture (AID 720685)
How it was run: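 Cell-free plates of MEM plus 10% FBS received 23 nL compound or DMSO vehicle; blue-channel (405/460 nm) intensity scored against triamterene as reference fluorophore.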

[8] = qHTS assay to test for compound auto fluorescence at 535 nm (green) in HepG2 cell free culture (AID 720686)
[9] = qHTS assay to identify small molecule antagonists of the glucocorticoid receptor (GR) signaling pathway - cell viability counter screen (AID 720693); further: nearly all actives have a fitted effect of over 55% in size; further: potency means the concentration at half of the fitted maximal effect
[10] = qHTS assay to identify small molecule antagonists of the androgen receptor (AR) signaling pathway - cell viability counter screen (AID 743033; further: nearly all actives have a fitted effect of over 45% in size; further: potency means the concentration at half of the fitted maximal effect)
[11] = qHTS assay to identify small molecule antagonists of the androgen receptor (AR) signaling pathway using the MDA cell line - cell viability counter screen (AID 743041; further: nearly all actives have a fitted effect of over 45% in size; further: potency means the concentration at half of the fitted maximal effect)
How it was run: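 In this qHTS counter assay, fluorescence intensity after CellTiter-Fluor addition indicated viability of MDA-kb2 AR-luc cells given compounds and R1881 for 16 h at 37C.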

[12] = test system: thyroid hormone receptor (rat, GH3 cells); assay: qHTS assay to identify small molecule agonists of the thyroid receptor (TR) signaling pathway (AID 743066; calls by dose curve)
[13] = qHTS assay to identify small molecule antagonists of the estrogen receptor alpha (ER-alpha) signaling pathway - cell viability counter screen (AID 743074; calls by dose curve;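 further: HEK293 cells carrying ER-alpha-UAS-bla reporter stimulated with 17beta-estradiol; nearly all actives have a fitted effect of over 45% in size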; further: potency means the concentration at half of the fitted maximal effect)
Aromatase (Homo sapiens) = Aromatase (Homo sapiens) (UniProt P11511); assay: qHTS assay to identify aromatase inhibitors (AID 743083); further: nearly all actives have a fitted effect of over 55% in size; further: potency means the concentration at half of the fitted maximal effect
[14] = qHTS assay to identify aromatase inhibitors - cell viability counter screen (AID 743084);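 further: cells stimulated with testosterone during compound exposure; nearly all actives have a fitted effect of over 55% in size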; further: potency means the concentration at half of the fitted maximal effect
[15] = qHTS assay to identify small molecule that activate the aryl hydrocarbon receptor (AhR) signaling pathway - cell viability counter screen (AID 743086); further: nearly all actives have a fitted effect of over 45% in size; further: potency means the concentration at half of the fitted maximal effect
How it was run: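 HepG2-AhR-luc (HG2L7.5c1) cells, 4000/well, were preincubated 5 h at 37C, exposed to compound in qHTS format for 24 hr at 37C, then given CellTiter-Fluor for 30 min; viability was read as fluorescence in the reporter wells.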

[16] = qHTS assay to identify small molecule phospholipidosis (PLD) inducers (AID 1259344; active means well fitted curve in the direction sought with a large enough effect; an effect the other way counts as inactive or inconclusive)
How it was run: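 After 4 h attachment on collagen I, HepG2 cells were dosed with compound alongside LipidTOX Red, kept 24 h at 37 C, fixed, and imaged for lamellar phospholipid pits.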

[17] = target: Nuclear receptor subfamily 1 group I member 2 (Rattus norvegicus) (UniProt Q9R1A7); assay: Rat pregnane X receptor (rPXR) activation by small molecules, qHTS assay (AID 1346983); settings: rPXR luciferase reporter cells, One-Glo luminescence, 24 h; max activation: hits give high values; further: nearly all actives have a fitted effect of over 20% in size
How it was run: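 Cell-based rPXR luciferase reporter assay, 2,000 cells per well, rested 5hr at 37 C before compound addition in DMSO, then 24 hr at 37 C. One-Glo reagent was added and luminescence read after 30 min at room temperature.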

[18] = qHTS assay to identify small molecule antagonists of the thyroid receptor (TR) signaling pathway (AID 743065); further: nearly all actives have a fitted effect of over 55% in size; further: potency means the concentration at half of the fitted maximal effect
How it was run: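 GH3.TRE-Luc rat pituitary cells carrying two TR response elements driving luciferase were plated for 4 h, given compound plus 1 nM T3 (final), and incubated 23.5 h at 37 C. ONE-Glo luminescence measured reporter inhibition; CellTiter-Fluor fluorescence tracked cytotoxicity.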

[19] = qHTS assay to identify small molecule antagonists of the estrogen receptor alpha (ER-alpha) signaling pathway using the BG1 cell line - cell viability counter screen (AID 743081); further: potency means the concentration at half of the fitted maximal effect

Sequence of Aromatase (Homo sapiens) (P11511 whole entry, looked up): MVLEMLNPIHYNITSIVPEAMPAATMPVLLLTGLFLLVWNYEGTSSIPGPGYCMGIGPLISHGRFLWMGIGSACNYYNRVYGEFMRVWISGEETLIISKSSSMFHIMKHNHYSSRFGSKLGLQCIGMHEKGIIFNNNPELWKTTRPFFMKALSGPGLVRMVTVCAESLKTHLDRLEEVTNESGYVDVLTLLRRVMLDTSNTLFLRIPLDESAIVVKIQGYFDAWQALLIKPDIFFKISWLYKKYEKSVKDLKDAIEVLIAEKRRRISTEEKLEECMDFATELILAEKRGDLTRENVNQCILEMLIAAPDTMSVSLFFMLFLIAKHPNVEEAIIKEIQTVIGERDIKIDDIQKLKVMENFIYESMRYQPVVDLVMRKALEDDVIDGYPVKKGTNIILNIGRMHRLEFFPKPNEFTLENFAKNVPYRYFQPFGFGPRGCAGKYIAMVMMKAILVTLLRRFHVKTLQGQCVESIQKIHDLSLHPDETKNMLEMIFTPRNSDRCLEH
Sequence of Nuclear receptor subfamily 1 group I member 2 (Rattus norvegicus) (Q9R1A7 whole entry, looked up): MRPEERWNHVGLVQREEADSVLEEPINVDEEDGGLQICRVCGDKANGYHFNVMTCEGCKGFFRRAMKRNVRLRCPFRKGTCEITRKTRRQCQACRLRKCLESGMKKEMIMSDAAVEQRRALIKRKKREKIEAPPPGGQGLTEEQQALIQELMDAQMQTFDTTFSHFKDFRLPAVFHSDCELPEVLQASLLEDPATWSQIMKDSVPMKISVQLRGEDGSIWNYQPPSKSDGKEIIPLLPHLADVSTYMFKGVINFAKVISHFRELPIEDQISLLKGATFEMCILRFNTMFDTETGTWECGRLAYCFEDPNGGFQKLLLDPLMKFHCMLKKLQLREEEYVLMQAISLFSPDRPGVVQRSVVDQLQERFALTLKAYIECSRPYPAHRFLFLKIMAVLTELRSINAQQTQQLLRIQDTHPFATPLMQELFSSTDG

For CCC1(c2ccccc2)C(=O)NC(=O)N(C(=O)c2ccccc2)C1=O (stereo not drawn), the Potency [1] was “inactive”, the Potency [2] was “inactive” and the Potency [3] was “inactive”. For the same compound, the outcome [4] was “inactive”, the Potency [5] was “inactive” and the outcome [6] was “inactive”. The Potency [7] was “inactive”, the Potency [8] was “inactive” and the Potency [9] was “inactive”. The Potency [10] was “inactive”, the Potency [11] was “inactive” and the Potency [12] was “inactive”. The Potency [13] was “inactive”, the Potency (Aromatase (Homo sapiens)) was “inactive” and the Potency [14] was “inactive”. The Potency [15] was “inactive”, the Potency [16] was “inactive” and the max activation [17] was -3.53%.

For CC[N+](C)(CC)CCOC(=O)C(O)(c1ccccc1)c1ccccc1, the Potency [1] was “inactive”, the Potency [2] was “inactive” and the Potency [3] was “inactive”. For the same compound, the outcome [4] was “inactive”, the Potency [5] was “inactive” and the outcome [6] was “inactive”. For the same compound, the Potency [7] was “inactive”, the Potency [8] was “inactive” and the Potency [9] was “inactive”. For the same compound, the Potency [10] was “inactive”, the Potency [11] was “inactive” and the Potency [18] was “inactive”. For the same compound, the Potency [12] was “inactive”, the Potency [13] was “inactive” and the Potency [19] was “inactive”. For the same compound, the Potency (Aromatase (Homo sapiens)) was “inactive”, the Potency [14] was “inactive” and the Potency [15] was “inactive”. The Potency [16] was “inactive” and the max activation [17] was -2.16%.

For CCC(=O)O[C@@](Cc1ccccc1)(c1ccccc1)[C@@H](C)CN(C)C, the Potency [1] was “inactive”, the Potency [2] was “inactive” and the Potency [3] was “inactive”. The outcome [4] was “inactive”, the Potency [5] was “inactive” and the outcome [6] was “inactive”. For the same compound, the Potency [7] was “inactive”, the Potency [8] was “inactive” and the Potency [9] was “inactive”. The Potency [11] was “inactive”, the Potency [18] was “inactive” and the Potency [12] was “inactive”. For the same compound, the Potency [13] was “inactive”, the Potency [15] was “inactive” and the Potency [16] was “inactive”. It also gave a max activation [17] of 0.731%.

With CCOc1ccc2c3c1O[C@H]1[C@@H](O)C=C[C@H]4[C@@H](C2)N(C)CC[C@@]341 the Potency [1] was “inactive”, the Potency [2] was “inactive” and the Potency [3] was “inactive”. The outcome [4] was “inactive”, the Potency [5] was “inactive” and the outcome [6] was “inactive”. The Potency [7] was “inactive”, the Potency [8] was “inactive” and the Potency [9] was “inactive”. For the same compound, the Potency [10] was “inactive”, the Potency [11] was “inactive” and the Potency [12] was “inactive”. For the same compound, the Potency [13] was “inactive”, the Potency [19] was “inactive” and the Potency (Aromatase (Homo sapiens)) was “inactive”. The Potency [14] was “inactive”, the Potency [15] was “inactive” and the Potency [16] was “inactive”. The max activation [17] was -1.03%.

With O=C(CS(=O)C(c1ccccc1)c1ccccc1)NO (stereo not drawn) the Potency [1] was “inactive”, the Potency [2] was “inactive” and the Potency [3] was “inactive”. The outcome [4] was “inactive”, the Potency [5] was “inactive” and the outcome [6] was “inactive”. For the same compound, the Potency [7] was “inactive”, the Potency [8] was “inactive” and the Potency [9] was “inactive”. The Potency [11] was “inactive”, the Potency [18] was “inactive” and the Potency [12] was “inactive”. For the same compound, the Potency [13] was “inactive”, the Potency [19] was “inactive” and the Potency (Aromatase (Homo sapiens)) was “inactive”. For the same compound, the Potency [14] was “inactive”, the Potency [16] was “inactive” and the max activation [17] was -2.68%.

In the case of C=CCN1CC[C@]23c4c5ccc(O)c4O[C@H]2[C@@H](O)C=C[C@H]3[C@H]1C5, the Potency [1] is reported as “inactive”, the Potency [2] is reported as “inactive” and the Potency [3] is reported as “inactive”. For the same compound, the outcome [4] was “inactive”, the Potency [5] was “inactive” and the outcome [6] was “inactive”. For the same compound, the Potency [7] was “inactive”, the Potency [8] was “inactive” and the Potency [9] was “inactive”. The Potency [11] was “inactive”, the Potency [18] was “inactive” and the Potency [12] was “inactive”. For the same compound, the Potency [13] was “inactive”, the Potency [19] was “inactive” and the Potency (Aromatase (Homo sapiens)) was “inactive”. The Potency [14] was “inactive”, the Potency [15] was “inactive” and the Potency [16] was “inactive”. The max activation [17] was -1.77%.

For Oc1cccc[c]1[Hg][Cl], the Potency [1] was 7.5 µM (active), the Potency [2] was 4.22 µM (active) and the Potency [3] was “inactive”. The outcome [4] was “inactive”, the Potency [5] was “inactive” and the outcome [6] was “inactive”. For the same compound, the Potency [7] was “inactive”, the Potency [8] was “inactive” and the Potency [9] was 5.35 µM (active). The Potency [10] was 10.7 µM (active), the Potency [11] was 7.5 µM (active) and the Potency [18] was 0.473 µM (active). The Potency [13] was 21.3 µM (active), the Potency [19] was 23.7 µM (active) and the Potency (Aromatase (Homo sapiens)) was 3.76 µM (active). For the same compound, the Potency [14] was 5.31 µM (active), the Potency [15] was 16.8 µM (active) and the Potency [16] was “inactive”. For the same compound, the max activation [17] was -19.4%.

With [2H]C([2H])([2H])[C@H](N)Cc1ccccc1 the Potency [1] was “inactive”, the Potency [2] was “inactive” and the Potency [3] was “inactive”. The outcome [4] was “inactive”, the Potency [5] was “inactive” and the outcome [6] was “inactive”. For the same compound, the Potency [7] was “inactive”, the Potency [8] was “inactive” and the Potency [9] was “inactive”. The Potency [10] was “inactive”, the Potency [11] was “inactive” and the Potency [18] was “inactive”. For the same compound, the Potency [12] was “inactive”, the Potency [13] was “inactive” and the Potency [19] was “inactive”. For the same compound, the Potency (Aromatase (Homo sapiens)) was “inactive”, the Potency [14] was “inactive” and the Potency [15] was “inactive”. The Potency [16] was “inactive” and the max activation [17] was -6.9%.

With CCCC(=O)OC(C(Cl)(Cl)Cl)P(=O)(OC)OC (stereo not drawn) the Potency [1] was “inactive”, the Potency [3] was “inactive” and the outcome [4] was “inactive”. The Potency [5] was “inactive”, the outcome [6] was “inactive” and the Potency [7] was “inactive”. The Potency [8] was “inactive”, the Potency [9] was “inactive” and the Potency [10] was “inactive”. For the same compound, the Potency [11] was “inactive”, the Potency [18] was “inactive” and the Potency [12] was “inactive”. The Potency [13] was “inactive”, the Potency [19] was “inactive” and the Potency (Aromatase (Homo sapiens)) was “inactive”. For the same compound, the Potency [14] was “inactive”, the Potency [15] was “inactive” and the Potency [16] was “inactive”. For the same compound, the max activation [17] was 0.574%.
